Reference: PubChem BioAssay (Tox21)
Records with an inconclusive call do not appear. Entries that show only a call come without a potency. Activity calls are given as the source filed them. Unless noted, the call rests on the fitted dose curve; in most records, active means well fitted curve in the direction sought with a large enough effect in the repeat runs; inconclusive means weak or mixed curves; inactive means no such curve, though single readings can be large; an effect the other way counts as inactive or inconclusive.

How the values were obtained:
[1] = qHTS assay to identify small molecule antagonists of the thyroid receptor (TR) signaling pathway - cell viability counter screen (AID 743064); further: nearly all actives have a fitted effect of over 50% in size; further: potency means the concentration at half of the fitted maximal effect
Method in brief: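 CellTiter-Fluor readout, 30 min at 37 °C/5% CO2, following 23.5 h incubation of GH3.TRE-Luc cells with test compound and 1 nM T3 (final).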

[2] = qHTS assay to identify small molecule antagonists of the thyroid receptor (TR) signaling pathway (AID 743065); further: nearly all actives have a fitted effect of over 55% in size; further: potency means the concentration at half of the fitted maximal effect
Method in brief: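 GH3.TRE-Luc rat pituitary cells (two TREs driving luciferase) were dosed with compound, then stimulated with 1 nM T3 (final) for 23.5 h at 37 C. ONE-Glo luminescence was the read-out, with CellTiter-Fluor fluorescence as the cytotoxicity counter-screen.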

[3] = test system: thyroid hormone receptor (rat, GH3 cells); test: qHTS assay to identify small molecule agonists of the thyroid receptor (TR) signaling pathway (AID 743066; calls by dose curve)
[4] = target: Estrogen receptor (Homo sapiens) (UniProt P03372); test: qHTS assay to identify small molecule antagonists of the estrogen receptor alpha (ER-alpha) signaling pathway (AID 743069; active means well fitted curve in the direction sought with a large enough effect in the signal ratio in the repeat runs, not every such curve was filed as active; the % refers to the signal ratio)
Method in brief: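 In this cell-based reporter format, GripTite HEK293 cells harbouring ER-alpha-UAS-bla were grown overnight with 2% charcoal-stripped FBS, dosed with DMSO-dissolved compounds, then challenged with 17beta-estradiol. After 18 hr at 37C, beta-lactamase activity was detected by FRET fluorescence.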

[5] = qHTS assay to identify small molecule antagonists of the estrogen receptor alpha (ER-alpha) signaling pathway - cell viability counter screen (AID 743074; calls by dose curve; further: nearly all actives have a fitted effect of over 45% in size)
[6] = target: Estrogen receptor (Homo sapiens) (UniProt P03372); test: qHTS assay to identify small molecule agonists of the estrogen receptor alpha (ER-alpha) signaling pathway (AID 743075; calls by dose curve)
[7] = target: Estrogen receptor (Homo sapiens) (UniProt P03372); test: qHTS assay to identify small molecule agonists of the estrogen receptor alpha (ER-alpha) signaling pathway using the BG1 cell line (AID 743079); further: nearly all actives have a fitted effect of over 20% in size
[8] = qHTS assay to identify small molecule antagonists of the estrogen receptor alpha (ER-alpha) signaling pathway using the BG1 cell line (AID 743080; calls by dose curve;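 further: BG1 cells stimulated with 17beta-estradiol alongside compound; series mostly up to about 70 µM; nearly all actives have a fitted effect of over 25% in size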)
Method in brief: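 After 5 days in phenol-red-free 10% charcoal-stripped FBS medium, BG1-Luc-4E2 cells were seeded, left 24 h at 37 C, co-treated with compounds and 17beta-estradiol for 21.5 h, then assayed for viability and luciferase.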

[9] = qHTS assay to identify small molecule antagonists of the estrogen receptor alpha (ER-alpha) signaling pathway using the BG1 cell line - cell viability counter screen (AID 743081);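 further: compound given together with 17beta-estradiol as the ER stimulus; series mostly up to about 70 µM; nearly all actives have a fitted effect of over 45% in size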
[10] = target: Aromatase (Homo sapiens) (UniProt P11511); test: qHTS assay to identify aromatase inhibitors (AID 743083); further: series mostly up to about 70 µM; nearly all actives have a fitted effect of over 55% in size
Aromatase (Homo sapiens), sequence (P11511 whole entry, looked up): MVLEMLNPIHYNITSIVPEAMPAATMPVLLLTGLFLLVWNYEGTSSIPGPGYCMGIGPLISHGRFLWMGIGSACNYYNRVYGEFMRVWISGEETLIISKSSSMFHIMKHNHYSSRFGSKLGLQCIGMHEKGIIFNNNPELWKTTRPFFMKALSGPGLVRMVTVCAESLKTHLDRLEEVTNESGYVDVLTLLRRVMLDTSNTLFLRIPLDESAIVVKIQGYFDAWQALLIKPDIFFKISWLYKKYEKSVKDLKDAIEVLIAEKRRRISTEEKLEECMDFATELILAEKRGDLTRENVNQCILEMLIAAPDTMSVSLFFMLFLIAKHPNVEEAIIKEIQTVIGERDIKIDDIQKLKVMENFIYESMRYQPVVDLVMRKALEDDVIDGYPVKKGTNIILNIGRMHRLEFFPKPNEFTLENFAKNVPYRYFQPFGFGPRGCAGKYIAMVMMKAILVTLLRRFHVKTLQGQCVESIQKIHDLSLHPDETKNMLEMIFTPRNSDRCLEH

Estrogen receptor (Homo sapiens), sequence (P03372 whole entry, looked up): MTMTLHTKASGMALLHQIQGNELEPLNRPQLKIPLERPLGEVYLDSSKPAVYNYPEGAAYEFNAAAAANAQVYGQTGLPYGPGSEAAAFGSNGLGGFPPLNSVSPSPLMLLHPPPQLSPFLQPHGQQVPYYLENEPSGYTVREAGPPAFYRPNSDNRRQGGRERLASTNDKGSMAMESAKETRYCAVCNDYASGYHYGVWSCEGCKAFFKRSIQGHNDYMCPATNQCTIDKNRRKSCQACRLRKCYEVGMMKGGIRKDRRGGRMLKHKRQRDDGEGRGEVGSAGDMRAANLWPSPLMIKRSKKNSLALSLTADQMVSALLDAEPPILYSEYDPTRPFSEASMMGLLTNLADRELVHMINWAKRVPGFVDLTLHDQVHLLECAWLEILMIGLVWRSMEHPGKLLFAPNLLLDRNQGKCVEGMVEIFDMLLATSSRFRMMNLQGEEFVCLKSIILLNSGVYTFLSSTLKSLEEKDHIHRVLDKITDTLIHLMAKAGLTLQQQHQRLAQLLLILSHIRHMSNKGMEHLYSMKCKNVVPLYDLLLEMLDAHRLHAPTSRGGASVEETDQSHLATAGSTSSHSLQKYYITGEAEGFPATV

SMILES | Potency [1] | Potency [2] | outcome [3] | outcome [4] | outcome [5] | Potency [6] | Potency [7] | outcome [8] | Potency [9] | Potency [10]
CCCc1cc(C(N)=S)ccn1 | inactive | inactive | inactive | inactive | inactive | inactive | inactive | inactive | inactive | inactive
CC(=O)CC(C)(C)C1CCCCC1 | inactive | inactive | inactive | inactive | inactive | inactive | inactive | inactive | inactive | inactive
O=C[C@H](O)[C@@H](O)[C@H](O)[C@H](O)CO | inactive | inactive | inactive | inactive | inactive | inactive | inactive | inactive | inactive | inactive
CCC(=O)OC(C)c1ccccc1 (centres undefined) | inactive | inactive | inactive | inactive | inactive | inactive | inactive | inactive | inactive | inactive
NC(=O)Nc1ccccc1 | inactive | inactive | inactive | inactive | inactive | inactive | inactive | inactive | inactive | inactive
CCc1nccnc1CC | inactive | inactive | inactive | inactive | inactive | inactive |  | inactive | inactive | inactive
CN(C)CCCSc1ccccc1NC(=O)/C=C/c1ccccc1 | 26.6 µM (active) | 23.7 µM (active) | inactive | inactive |  | inactive | inactive | inactive |  | inactive
O=C(CCCN1CCN(c2ccccn2)CC1)c1ccc(F)cc1 | inactive | inactive | inactive |  | inactive |  |  |  | inactive | inactive
Cn1cc(S(C)=O)c(=O)c2ccc(F)cc21 (centres undefined) | inactive | inactive | inactive | inactive |  | inactive | inactive | inactive |  | inactive
Cc1nc2c([nH]1)c(=O)n(C)c(=O)n2Cc1ccco1 | inactive | inactive | inactive | inactive | inactive | inactive | inactive |  | inactive | inactive
CN1CCCC1 | inactive | inactive | inactive | inactive |  | inactive | inactive | inactive | inactive | inactive
CC(=O)OCC(=O)[C@@]1(O)CCC2C3CCC4=CC(=O)CC[C@]4(C)C3[C@@H](O)C[C@@]21C (some centres undefined) | inactive | inactive | inactive |  | inactive |  |  |  | inactive | inactive
NC(=O)c1ccc(N)cc1 | inactive | inactive | inactive | inactive |  | inactive |  | inactive | inactive | inactive
N=C(N)c1ccccc1 | inactive | inactive | inactive |  | inactive |  |  |  | inactive | inactive
C1OCOCO1 | inactive | inactive | inactive |  | inactive |  |  |  | inactive | inactive
COC(=O)CCSCCC(=O)OC | inactive | inactive | inactive |  | inactive |  |  |  | inactive | 

SMILES | Potency [1] | Potency [2] | outcome [3] | outcome [4] | outcome [5] | Potency [6] | Potency [7] | outcome [8] | Potency [9] | Potency [10]
CC1=CC(C)C(C=O)CC1 (centres undefined) | inactive | inactive | inactive | inactive |  | inactive |  | inactive | inactive | inactive
Cc1[nH]c(=O)c(C#N)cc1-c1ccc2nccn2c1 | inactive | inactive | inactive |  | inactive |  |  |  | inactive | 
CC(C)OC(=O)c1ccccc1 | inactive | inactive | inactive | inactive |  | inactive | inactive | inactive | inactive | inactive
CCCCCOC(=O)CCCCC | inactive | inactive | inactive | inactive |  | inactive | inactive | inactive | inactive | inactive
CCN1CCC[C@H]1CNC(=O)c1cc(S(N)(=O)=O)ccc1OC | inactive | inactive | inactive |  | inactive |  |  |  | inactive | inactive
CCOC(=O)CCC(C)=O | inactive | inactive | inactive | inactive | inactive | inactive |  | inactive | inactive | inactive
CC(=O)c1ccccc1O | inactive | inactive | inactive | inactive |  | inactive | inactive | inactive | inactive | inactive
O=C1CCCC(=O)C1 | inactive | inactive | inactive |  | inactive |  |  |  | inactive | inactive
N=C(N)c1ccc(OCCCOc2ccc(C(=N)N)cc2)cc1 | inactive | inactive | inactive | inactive |  | inactive | inactive | inactive | inactive | 
CC(=O)OCC(CCn1cnc2cnc(N)nc21)COC(C)=O | inactive | inactive | inactive | inactive | inactive | inactive | inactive |  | inactive | inactive
CC(=O)Nc1c(I)cc(I)c(C(=O)O)c1I | inactive | inactive | inactive |  | inactive | inactive | inactive | inactive | inactive | inactive
O=Cc1cccc([N+](=O)[O-])c1 | inactive | inactive | inactive | inactive |  | inactive | inactive | inactive | inactive | inactive
CC(C)=CCCC(C)CC(=O)O (centres undefined) | inactive | inactive | inactive |  | inactive |  |  |  | inactive | inactive
CCOC(=O)c1cccc(N)c1 | inactive | inactive | inactive | inactive | inactive | inactive |  |  | inactive | inactive
CC(=O)OC/C=C(\C)CC/C=C(\C)CCC=C(C)C | inactive | inactive | inactive | inactive | inactive | inactive | inactive |  | inactive | inactive
